Measured values from PubChem BioAssay (Tox21).
“And” between values parts separate entries of the source, which are not always exact repeats. Identical values can stand only once. Records with an inconclusive call do not appear. A call without a number means that no potency is given here. The source made the active and inactive calls. Calls follow the shape of the dose curve; as a rule, active = well fitted inhibition curve with a large enough effect in the repeat runs; inconclusive = weak or mixed curves, or effect the other way; inactive = no such curve, though single readings can be large or run the other way.

Target: Nuclear receptor ROR-gamma (Homo sapiens) (UniProt P51449)
Test: qHTS assay to identify small molecule antagonists of the retinoid-related orphan receptor gamma (ROR-gamma) signaling pathway (AID 1159521; also: nearly all actives have a fitted effect of over 50% in size; as to activity change, negative = inhibition: top concentration of the series differs between compounds)
Details: Tet-on RORgamma CHO cells, RORE-luciferase, 16 h; series mostly up to 92.4 µM; activity change, negative = inhibition: at the top concentration
Excerpt: U.S. Tox21 Program National Center for Advancing Translational Sciences [NCATS] NIH Chemical Genomics Center [NCGC] U.S. Environmental Protection Agency [EPA] National Institutes of Environmental Health Sciences [NIEHS] National Toxicology Program [NTP] U.S. Food and Drug Administration [FDA] Tox21 Assay Overview: Nuclear steroid hormone receptors are involved in many biological processes including inflammatory responses, cell proliferation, and apoptosis. Environmental factors or compounds disrupting these nuclear receptor pathways and gene expression may promote susceptibility to immunotoxicants and autoimmune diseases. One important group of these expression factors are the retinoid-related orphan receptors. To assess compounds that may interfere with the retinoid-related orphan receptor gamma (ROR-gamma) transcription factor, a cell-based luciferase assay was used. The CHO cell-based assay utilizes a TET-inducible ROR expression factor and ROR response element-LUC reporter gene. Reporter gene activity was induced using Doxycycline Hyclate and measured after 16 hr incubation. Tet-on ROR gamma CHO cells were used to screen against the Tox21 10K compound library for ROR gamma antagonists by quantification of decreased reporter gene activity in terms of decreased luminescence.
Tox21 Assay Protocol Summary: Tet-on ROR gamma CHO cells were dispensed at 1,000 cells in 4 uL of culture medium per well into white wall/solid bottom 1536-well plates using a Multidrop Combi (Thermo Scientific, Waltham, MA) dispenser. Following incubation at 37 C and 5% CO2 for 4 hr, 23 nL of compounds dissolved in DMSO, positive controls or DMSO only were transferred by a Pintool station (Kalypsys, San Diego, CA) and after 2 hr incubation at 37 C, one ul of 1 uM (final concentration) of Doxycycline Hyclate was added to all the wells by using a Flying Reagent Dispenser (FRD) (Aurora Discovery, San Diego, CA). After 16 hr incubation at 37 C and 5% CO2, 5 uL of ONE-Glo reagent (Promega Corporation, Madison, WI) was added to each assay plate using FRD. After 30 min incubation at room temperature, luminescence was quantified on a ViewLux plate reader (Perkin Elmer, Waltham, MA).
Potency is read from the fitted curve at half-maximal effect.

Row | Structure (SMILES) | Potency | activity change, negative = inhibition
1 | CC1(C)O[C@@H]2C[C@H]3[C@@H]4CCC5=CC(=O)C=C[C@]5(C)[C@@]4(F)[C@@H](O)C[C@]3(C)[C@]2(C(=O)CO)O1 | inactive | –
2 | Nc1ccc2c(c1)CN1C(=O)c3ccccc3C1=N2 | – | -8.87% [at 19 µM] (inactive)
3 | O=C1NS(=O)(=O)c2ccccc21 | inactive | –
4 | CN1[C@@H]2CC(OC(=O)[C@H](CO)c3ccccc3)C[C@H]1[C@@H]1O[C@@H]12 (stereo not given in full) | inactive | –
5 | CCCC[P+](CCCC)(CCCC)CCCC | inactive | –
6 | CCN(CC)C(=O)c1cccc(C)c1 | inactive | –
7 | O=c1[nH]cnc2c1ncn2[C@H]1CC[C@@H](CO)O1 | inactive | –
8 | COc1ccc(C(Cl)=C(c2ccc(OC)cc2)c2ccc(OC)cc2)cc1 | 19.2 µM (active) | –
9 | CN(C)CCOC(C)(c1ccccc1)c1ccccn1 (stereo not given) | inactive | –
10 | CCN(Cc1c(F)cccc1Cl)c1c([N+](=O)[O-])cc(C(F)(F)F)cc1[N+](=O)[O-] | – | -29.6% (inactive)
11 | CC(C)c1c(C(=O)Nc2ccccc2)c(-c2ccccc2)c(-c2ccc(F)cc2)n1CC[C@@H](O)C[C@@H](O)CC(=O)O | 1.86 µM (active) and 11.4 µM (active) and 2.66 µM (active) | –
12 | CCCCCCc1ccc(O)cc1O | inactive | –
13 | CCCc1cc(=O)[nH]c(=S)[nH]1 | inactive | –
14 | CCCCC1(COC(=O)CCC(=O)O)C(=O)N(c2ccccc2)N(c2ccccc2)C1=O | inactive | –
15 | CN(N=O)C(=O)N[C@@H]1[C@@H](O)[C@H](O)[C@@H](CO)O[C@@H]1O | inactive | –
16 | Nc1ccc(O)c([N+](=O)[O-])c1 | 8.63 µM (active) | –
17 | CCCCNC(=O)NS(=O)(=O)c1ccc(C)cc1 | inactive | –
18 | C=CCc1ccc(O)c(OC)c1 | inactive | –
19 | O=C1c2c(O)cccc2Cc2cccc(O)c21 | inactive | –
20 | CC(=O)C(=O)O | inactive | –

Row | Structure (SMILES) | Potency | activity change, negative = inhibition
21 | CCOc1ccc(NC(C)=O)cc1 | inactive | –
22 | O=C1NC(=O)C(c2ccccc2)(c2ccccc2)N1 | inactive | –
23 | Nc1c2c(nc3ccccc13)CCCC2 | inactive | –
24 | C[C@](N)(Cc1ccc(O)c(O)c1)C(=O)O | inactive | –
25 | NC1CCCCC1 | inactive | –
26 | CCOC(N)=O | inactive | –
27 | O=C(O)c1ccccc1 | inactive | –
28 | CCCCCCCCCCCC[N+](C)(C)Cc1ccccc1 | 47.6 µM (active) and 21.1 µM (active) | –
29 | COc1ccc(CN(CCN(C)C)c2ccccn2)cc1 | inactive | –
30 | C1=CC2C3C=CC(C3)C2C1 (stereo not given) | – | 2.23% (inactive)
31 | C=C(C)C(=O)OCC(C)O (stereo not given) | inactive | –
32 | Nc1ccc([N+](=O)[O-])cc1O | – | -27.7% (inactive)
33 | O=C(Nc1ncc([N+](=O)[O-])s1)c1cccs1 | – | -53.2% [at 42.5 µM] (inactive)
34 | NC(CO)(CO)CO | inactive | –
35 | OC[C@H]1O[C@H](O[C@]2(CCl)O[C@H](CCl)[C@@H](O)[C@@H]2O)[C@H](O)[C@@H](O)[C@H]1Cl | inactive | –
36 | CS(=O)(=O)OCCCCOS(C)(=O)=O | inactive | –
37 | CC(=O)CCC(=O)O | inactive | –
38 | CC(C)NCC(O)c1ccc(O)c(O)c1 (stereo not given) | inactive | –
39 | CC(=O)CC(c1ccccc1)c1c(O)c2ccccc2oc1=O (stereo not given) | inactive | –
40 | Cn1c(=O)c2c(ncn2C)n(C)c1=O | inactive | –
